Among the data in the supplement of paper PMC6555819 are PBM binding z-score values, retold here.

This experiment concerns PPARg:RXRa 90nM:30nM, anti-RXR (NR concentration 90 nM, RXRa partner concentration 30 nM). Description: PBM binding z-score (relative to random genomic background probes); higher = stronger binding; sequences stand for … in GC…GCGATTGACAGCGTAGAATGAAGG
Put shortly:
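Custom Agilent 4×180K protein-binding microarrays carried double-stranded probes. Their 34-nt variable regions held direct-repeat seeds, single-nucleotide variants, half-site ablations and random human genomic background sequences. Arrays were incubated 1 h with ligand-free nuclear receptor dimers in PBS pH 7.4, 2% milk, 0.02% Triton X-100, 1 mM DTT, 0.2 mg/mL BSA and 0.4 mg/ml salmon testes DNA. Antibodies against each partner (one per run) detected binding, and scanned fluorescence was regression-normalized. Binding z-scores use random background probes as reference.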
AATACAGGGTCATCGTAGGCCAGAGAACGCACAG: the PBM binding z-score came to 5.08.

Regarding CCGACTGGGGCATAAGGTTACGATAAGCCAGCCC, the PBM binding z-score worked out at 3.22.

CGTCCAAGGTCAGAGAGGTAAGTGAATGCCGAGT returned a PBM binding z-score of 1.42.

TCGAGTAGGTTACCAATGGGGCGTTCAGCTTTCT registered a PBM binding z-score of 1.03.

CCTCCTGGGCCAAAGGTCATTGATTCCAATGCTC showed a PBM binding z-score of 10.1.

With GCGACTGGGGCATCAGGAGGTTACCATAACTTAA, the PBM binding z-score amounted to 0.599.

CCTATTAGTTGACCATAAGGGCAACGGAAGCTCG: the PBM binding z-score worked out at 0.476.

For the sequence CAAACTAGGTCAACGGAAGGTCAAAGTCCGCATG, the PBM binding z-score is 7.49.

ACTATTAGTTGAGACGCGGGCAACCGATAGGTTG: the PBM binding z-score was -0.167.

ACTAGTTAGTCAGCTGAGGTCACACACAATTCGG: the PBM binding z-score came out at 1.49.

As for ATCGAAAGGTCGAAGGTGAATATACCCACCCGAA, the PBM binding z-score came out at 4.71.

Regarding ATATCTAGGTTAGCTGGGGTCATTCAGACTAGGC, the PBM binding z-score is 4.47.

TCTTGTAGATCAAGCAGGTTAAGAAGGCCTGAGT displayed a PBM binding z-score of 1.9.

As to CCAGACAGGTTAAAGGTAACTCAGTCTGGTACGC, the PBM binding z-score came out at 5.29.

Regarding TCTTGTAGATCAAAGGTTAAGTAAGCCGAAGCCT, the PBM binding z-score was determined as 8.69.

TCTGCAAGGTCAGTTGGTCAGCTAACGAGCTGCC yielded a PBM binding z-score of 1.72.

On to TTACCAAGGTGAAGGTCGCTGATCCCTCTGTAGA, for which the PBM binding z-score came to 3.68.

As to ACTTACGGGGCAACGAGGTTATAGCACGCGTATA, the PBM binding z-score was 1.2.

As for TCTGCTAGGTCAACGATGGTCAGCCAATCTGCTA, the PBM binding z-score amounted to 2.48.

On to ATCTCTACGTAACCAAGTTCAGTGAATGCCGAAC, for which the PBM binding z-score was 0.36.

For the sequence GCTATTAGTTGAAAGGGCATCCGAATGATTCTCG, the PBM binding z-score is 3.96.

Take CGAACTAGGTCGTTGACAGGACAGTGAATAGTAA: the PBM binding z-score was 1.44.
